High-throughput results from PubChem.
Hits are enriched below; roughly 7.3% of the tested compounds scored in any of these assays.
Tau FP inhib: qHTS for Inhibitors of Tau Fibril Formation, Fluorescence Polarization; Microtubule-associated protein tau (Homo sapiens), P10636; K18 P301L tau heparin fibrillization, Alexa594 FP, 6 h; Potency, µM (series often up to 57.7 µM), inactives show at the top dose activity, negative = inhibition, actives largely listed as inhibitors; hit rate 0.39% among 280,000; AID 1468, 2008; note: nearly all actives have a fitted effect of over 55% in size
Target sequence (P10636 561-689 P618L limits assumed): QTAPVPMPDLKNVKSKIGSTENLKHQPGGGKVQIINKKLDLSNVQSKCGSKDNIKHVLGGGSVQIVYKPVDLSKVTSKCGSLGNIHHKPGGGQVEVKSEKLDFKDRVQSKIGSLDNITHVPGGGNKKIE
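Heparin (20 uM) drove fibril formation of recombinant tau K18 P301L, 15 uM unlabeled with 0.24 uM Alexa 594 label, for 6 hr at 37 C in 100 mM sodium acetate pH 7. Fluorescence polarization (555/632 nm) read 1 hr after 30 uM ThT.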
Tau fluor cs: Counterscreen qHTS for Inhibitors of Tau Fibril Formation, Fluorescence Polarization. tau K18 P301L Alexa594 fluorescence, heparin fibrillization. Potency, µM (titrated, usually from 57.7 µM), for the others: at the top dose activity change, negative = decrease. hit rate 0.93% among 280,000. AID 1463, 2008; note: nearly all actives have a fitted effect of over 55% in size
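Human tau K18 P301L (15 uM unlabeled, 0.24 uM Alexa 594-labeled) in 100 mM sodium acetate pH 7 with 20 uM heparin, 6 hr at 37 C. ThT 30 uM added, 1 hr ambient; Alexa 594 FP and total fluorescence read at 555/632 nm.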
Tau fibril ThT: qHTS for Inhibitors of Tau Fibril Formation, Thioflavin T Binding; Potency, µM (series often up to 57.4 µM), inactives show at the highest dose activity, negative = inhibition, usual class: inhibitors; Microtubule-associated protein tau (Homo sapiens), P10636; recombinant tau K18 P301L, heparin-induced fibrillization, ThT fluorescence; hit rate 2.1% among 270,000; AID 1460, 2008; note: nearly all actives have a fitted effect of over 55% in size
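Using a mix of unlabeled (15 uM) and Alexa 594-labeled (0.24 uM) tau K18 P301L, heparin-triggered fibrillization over 6 hr at 37 C was scored by ThT fluorescence.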
RORgamma inh: qHTS for inhibitors of ROR gamma transcriptional activity; Nuclear receptor ROR-gamma (Mus musculus), P51450; Drosophila S2 Gal4-RORgamma UAS-luciferase reporter, 20 h; Potency, µM (doses to about 53.6 µM), inactives show at the highest dose activity change, negative = inhibition, actives largely listed as inhibitors; hit rate 5.4% among 310,000; note: nearly all actives have a fitted effect of over 60% in size
Target sequence (P51450 whole entry, looked up, the tested form may be a part): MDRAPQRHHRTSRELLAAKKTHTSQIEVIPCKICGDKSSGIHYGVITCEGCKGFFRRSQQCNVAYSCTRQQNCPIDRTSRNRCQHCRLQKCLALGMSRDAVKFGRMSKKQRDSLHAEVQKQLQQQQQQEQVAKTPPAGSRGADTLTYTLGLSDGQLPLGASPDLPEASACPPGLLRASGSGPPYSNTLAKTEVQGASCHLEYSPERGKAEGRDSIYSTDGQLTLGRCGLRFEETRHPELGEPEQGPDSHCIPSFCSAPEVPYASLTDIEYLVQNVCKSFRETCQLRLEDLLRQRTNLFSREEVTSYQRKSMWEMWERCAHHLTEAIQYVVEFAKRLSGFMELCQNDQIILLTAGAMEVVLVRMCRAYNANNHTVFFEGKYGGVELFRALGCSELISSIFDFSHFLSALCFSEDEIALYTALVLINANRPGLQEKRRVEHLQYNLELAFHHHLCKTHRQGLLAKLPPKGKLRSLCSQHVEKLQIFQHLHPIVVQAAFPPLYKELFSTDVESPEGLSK
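Luciferase reporter read in Schneider cells carrying Gal4-RORγ (mouse) and UAS-Photinus luciferase; cells given compound 1 h before 700 uM copper sulfate induction, then incubated 20 h at ambient temperature.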
VP16 counter: VP16 counterscreen qHTS for inhibitors of ROR gamma transcriptional activity | Potency, µM (highest dose often 53.6 µM), without a hit: at the top dose activity, negative = inhibition, actives largely listed as inhibitors | Drosophila S2 Gal4-VP16 UAS-luciferase, luminescence, 20 h | AID 2546, 2010 | hit rate 3.5% among 310,000;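 note: Gal4-VP16 expression switched on by copper sulfate through the metallothionein promoter; nearly all actives have a fitted effect of over 50% in size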
* hit, by the source's call; ? = inconclusive; · = no result shown; [ ] = dose if it differs, or a comment. Calls come from the whole dose curve; as a rule, active = well fitted curve in the direction sought with a large enough effect; inconclusive = small, poorly fitted or top-dose-only effect, or another doubt; inactive = no such curve, though single readings can be large; an effect the other way counts as inactive or inconclusive. % is set by controls: 0 for no effect and ±100 for the full control effect; potency is the fitted concentration of half-maximal effect.

SMILES | Tau FP inhib | Tau fluor cs | Tau fibril ThT | RORgamma inh | VP16 counter
COc1cc(/C=C/C(=O)c2c(O)ccc3c(C)cc(=O)oc23)ccc1O | -3.1% | -20.9% | 15.8µM* | 12.6µM* | ?
CC(C)CC(=O)Nc1cccc(-c2nc3ccccc3[nH]2)c1 | -19.1% | -17.3% | -5.0% | -0.6% | -13.0%
Fc1ccc2nc(Nc3nc4c(F)cccc4s3)sc2c1 | ? | ? | ? | 2µM* | 5.62µM*
CC1(CO)COC(c2ccccc2)=N1 (configuration not stated) | -3.8% | -6.6% | -4.3% | 2.5% | -0.2%
CCCn1nc(C(=O)Nc2nc3ccccc3[nH]2)c2ccccc2c1=O | 3.1% | 7.2% | -10.9% | 12.6µM* | 20µM*
Cn1cc(C=C2C(=O)Nc3cccnc32)c2ccccc21 | 7.1% | ? | 10µM* | 4.1% | 3.2%
Nc1ccc(S(=O)(=O)Nc2ccccc2)cc1 | · | · | · | -8.9% | -10.8%
CSc1ccc(CN(C)Cc2nc3ccccc3c(=O)[nH]2)cc1 | -0.7% | 1.8% | -1.0% | ? | ?
Cn1c(N/N=C/c2ccccc2)nc2sc3c(c2c1=O)CCC3 | 5.8% | 17.8µM*[quencher] | ? | 1.58µM* | 7.08µM*
C=CCn1c(SCc2ccc(C(=O)O)cc2)nc2sc(C)c(C)c2c1=O | 0.4% | -2.8% | -16.3% | 3.98µM* | 7.08µM*
Cc1ccc(-n2cc(CN(C)Cc3ncc[nH]3)c(-c3cccc(C)c3)n2)cc1 | -2.4% | 10.4% | 12.1% | -1.5% | 6.31µM*
C/C(=N\NC(=O)c1cccc(N/N=C(\C)c2ccc([N+](=O)[O-])cc2)c1)c1ccc([N+](=O)[O-])cc1 | 7.3% | ? | 0.501µM* | 8.2% | 24.1%
COc1ccc(Cl)cc1NC(=S)NC1CCCC1 | · | · | · | 10µM* | 7.08µM*
COc1ccc(NC(=O)CN2CCCN(Cc3ccc(Cl)cc3)S2(=O)=O)cc1Cl | ? | ? | -12.4% | · | ·
N#CC1=C(N)N2C(=C(C#N)C1c1cccc(Br)c1)Nc1ccccc12 (configuration not stated) | ? | ? | -3.2% | ? | 12.6µM*
CC(C)CC1NC(=S)N(C2CCCCC2)C1=O (configuration not stated) | 1.5% | -6.4% | 0.1% | ? | ?
CCOC(=O)C1CCN(S(=O)(=O)c2cccc(-c3cn4cccnc4n3)c2)CC1 | -9.1% | -6.4% | -2.1% | 42.6% | ?
Cc1ccccc1NC(=O)Cn1c(=O)oc2cc(Br)ccc21 | -1.0% | -1.6% | 3.1% | · | ·
COc1cc(/C=C/C(=O)c2ccc(C)c([N+](=O)[O-])c2)cc(OC)c1O | 7.2% | ? | 6.31µM* | ? | ?
Cc1[nH]n(-c2ccccc2)c(=O)c1N=Nc1ccc(Cl)cc1 | · | · | · | -19.6% | 7.4%
COc1ccccc1NC(=S)NC1CC2CCC1C2 (configuration not stated) | 0.9% | -2.5% | · | 2.24µM* | 15.8µM*
CC(=O)Nc1ccc(S(=O)(=O)Oc2ccc(C(=S)N3CCCCC3)cc2)cc1 | ? | ? | -11.8% | ? | ?
Cc1noc(C)c1C(=O)Nc1nc2ccc(S(C)(=O)=O)cc2s1 | · | · | · | -31.7% | 11.2µM*
CC(C)(C)c1ccc(/C=N/n2cnnc2)cc1 | 5.4% | -4.5% | -4.4% | 15.7% | -0.6%
Cn1c(Nc2ccc(F)cc2)nc2ccccc21 | · | · | · | 10.0% | -16.1%
SMILES | Tau FP inhib | Tau fluor cs | Tau fibril ThT | RORgamma inh | VP16 counter
COc1ccccc1CCNC(=O)c1cccn1-c1nnc(N2CCCC2)s1 | -1.0% | -1.9% | -5.0% | · | ·
Cc1ccc(-n2nc3c([n+]2[O-])CCc2c-3no[n+]2[O-])cc1 | 2.7% | -5.1% | -10.0% | -11.3% | ?
CC1CCC2=C1C[C@H](C(C)(C)O)CC[C@@H]2C (some centres not stated) | 4.6% | -7.9% | -0.7% | 20.6% | 3.0%
O=C1CC(Nc2ccc(N3CCOCC3)cc2)C(=O)N1c1cccc(C(F)(F)F)c1 (configuration not stated) | 0.0% | -26.0% | 15.8µM* | -2.8% | -6.5%
CC1=C(C(=O)OCc2ccccc2)C(c2ccccc2Cl)NC(=O)N1CCCC(=O)O (configuration not stated) | · | · | · | -18.9% | -4.8%
CCOc1ccccc1N(CC(=O)NCc1ccco1)C(=O)CCC(=O)Nc1nccs1 | · | · | · | 38.2% | -0.3%
CCCCOC(=O)Nc1nc2ccccc2s1 | 0.0% | -0.1% | -10.2% | ? | -19.5%
CC1=NNC(=O)/C1=C\c1cn(-c2ccccc2)nc1-c1ccccc1 | 2.9% | -0.7% | -0.8% | 1.12µM* | 1.8%[10 µM]
OC[C@@H]1OC(O)[C@@H](O)[C@H](O)[C@@H]1O (some centres not stated) | · | · | · | -4.2% | 2.8%
CC(C)c1ccc(-c2noc(C3CCCN(C(=O)c4ccc(F)cc4F)C3)n2)cc1 (configuration not stated) | 9.2% | -6.4% | -11.5% | ? | 8.91µM*
NC(=O)c1cc2cc(Cl)ccc2o/c1=N/NC(=O)c1cccs1 | -1.3% | -11.8% | ? | 3.7% | 23.2%
COC(=O)CC1C(=O)NCCN1C(=O)CSc1nc2ccccc2o1 (configuration not stated) | -4.6% | 2.6% | -1.1% | 24.7% | 2.5%
CC(C)Cn1c(SCC(=O)Nc2cccc(S(N)(=O)=O)c2)nc2ccccc2c1=O | -4.2% | ? | -12.6% | 10µM* | -8.5%
N/C(=N\OC(=O)COc1ccc(Br)cc1Cl)c1ccccn1 | -6.6% | -15.7% | ? | ? | ?
COc1cccc(C(=O)NNc2c3ccccc3nc3ccccc23)c1 | · | · | · | 21.8% | -18.2%
Cc1ccc2oc(=O)c(/C=C(\O)c3ccco3)nc2c1 | -9.0% | -14.0% | -24.1% | 10µM* | ?
O=C(Nc1nc(-c2ccccn2)cs1)c1cc2ccccc2o1 | 8.5% | ? | 0.6% | 1.58µM* | 11.2µM*
CC1(C)CC(=O)C(C(C2=C(O)CC(C)(C)CC2=O)c2ccc(Br)s2)C(=O)C1 (configuration not stated) | -1.3% | 3.8% | -6.9% | ? | 10µM*
C[C@H]1Cc2c(COc3ccccc3)nc3c(c2CO1)CN(C(=O)C1CC1)CC3 | -1.5%[11.6 µM] | -9.8%[11.6 µM] | -1.5%[11.5 µM] | · | ·
COc1cccc(C(=O)NC(=S)Nc2ccc(N3CCCC3)cc2)c1 | 11.2% | ? | 11.2µM* | 2µM* | 8.91µM*
N#C/C(=C\c1ccco1)Sc1nc2ccccc2s1 | -0.3% | -24.9% | -14.6% | -10.1% | 12.6µM*
CC1C/C(=N/Nc2nc3ccccc3[nH]2)CC(C)(C)C1 (configuration not stated) | -6.4% | ? | ? | 3.16µM* | 8.91µM*
Cc1cc(Nc2ccc(Cl)cc2C)nc(-n2nc(C)cc2C)n1 | 1.8% | -10.3% | -2.3% | · | ·
O=C1CS/C(=C/C(=O)c2cccc(Cl)c2)N1 | 3.7% | 1.8% | 2.8% | 5.62µM* | ?
CC1=CC(=O)C=C(C)C1=NOS(=O)(=O)c1ccccc1 | ? | ? | 14.1µM* | 17.8µM* | 17.8µM*
Cc1ccc(NC2=C(N3CCCCC3)C(=O)c3ccccc3C2=O)cc1 | -5.2% | -25.1% | -14.6% | -39.5% | ?
COc1ccc2[nH]c(O)c(N=O)c2c1 | -7.4% | -3.9% | -11.8% | 0.3% | ?
